Data: PubChem BioAssay (Tox21)
Inconclusive results are not listed. Active and inactive are the calls of the source. The call rests on the fitted dose curve; in most records, active means well fitted curve in the direction sought with a large enough effect in the repeat runs; inconclusive means weak or mixed curves; inactive means no such curve, though single readings can be large; an effect the other way counts as inactive or inconclusive.

Experiments:
[1] = A CellTox Green Cytotoxicity Assay to monitor cytotoxicity in HepG2 cells - 0 hour (AID 1224882); further: nearly all actives have a fitted effect of over 35% in size; further: potency means the concentration at half of the fitted maximal effect
How it was run: (§1)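 HepG2, 600 cells/well premixed w/ CellTox Green; 5 h settle, 37 C/5% CO2; pintool cpd add (DMSO); 37 C, 40 h; fluorescence read at 0, 8, 16, 24, 32, 40 h.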

[2] = A CellTox Green Cytotoxicity Assay to monitor cytotoxicity in HEK293 cells - 8 hour (AID 1224884); further: nearly all actives have a fitted effect of over 35% in size; further: potency means the concentration at half of the fitted maximal effect
How it was run: (§2)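 Read-out: fluorescence of a cell-impermeant cyanine dye staining DNA of dead cells, proportional to cytotoxicity. HEK293, 600 cells/well with reagent, compound (23 nL DMSO) added after 5 h; reads at 0, 8, 16, 24, 32, 40 h.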

[3] = qHTS RealTime-Glo MT Cell Viability Assay in HepG2 cells - 16 hour (AID 1224885); further: nearly all actives have a fitted effect of over 50% in size; further: potency means the concentration at half of the fitted maximal effect
How it was run: (§3)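 Tox21 10K library screened in qHTS format on HepG2 cells carrying RealTime-Glo reagents. Compounds were added after a 5 h preincubation, and the luminescent signal from continuous culture was measured repeatedly during 40 h treatment.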

[4] = qHTS RealTime-Glo MT Cell Viability Assay in HEK293 cells - 24 hour (AID 1224886); further: nearly all actives have a fitted effect of over 50% in size; further: potency means the concentration at half of the fitted maximal effect; on activity change, negative = cytotoxicity: top concentration of the series differs between compounds
How it was run: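 Luminescence generated by NanoLuc from substrate produced by living HEK293 cells served as the viability signal. Each value reflects the reading at its stated time point during continuous 40 h compound exposure at 37 C.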

[5] = qHTS RealTime-Glo MT Cell Viability Assay in HEK293 cells - 8 hour (AID 1224887); further: nearly all actives have a fitted effect of over 50% in size; further: potency means the concentration at half of the fitted maximal effect; on activity change, negative = cytotoxicity: top concentration of the series differs between compounds
How it was run: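 Luminescence readout at each listed time point; HEK293, 600 cells/well, RealTime-Glo MT reagent added with cells; compounds pinned (23 nL in DMSO) after 5 h at 37 C; continuous culture at 37 C.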

[6] = A CellTox Green Cytotoxicity Assay to monitor cytotoxicity in HEK293 cells - 16 hour (AID 1224888); further: nearly all actives have a fitted effect of over 35% in size; further: potency means the concentration at half of the fitted maximal effect
How it was run: as §2

[7] = qHTS RealTime-Glo MT Cell Viability Assay in HepG2 cells - 0 hour (AID 1224889); further: nearly all actives have a fitted effect of over 50% in size
How it was run: as §3

[8] = A CellTox Green Cytotoxicity Assay to monitor cytotoxicity in HepG2 cells - 8 hour (AID 1224890); further: nearly all actives have a fitted effect of over 45% in size; further: potency means the concentration at half of the fitted maximal effect
How it was run: as §1

[9] = qHTS assay to identify small molecule antagonists of the estrogen receptor alpha (ER-alpha) signaling pathway using the BG1 cell line in the presence of 0.1 nM 17-beta-estradiol - cell viability counter screen (AID 1259241); further: nearly all actives have a fitted effect of over 40% in size
How it was run: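 Cytotoxicity counter-screen: live-cell protease activity measured by fluorescence (30 min reagent step) in the same wells. Cells were VM7Luc4E2 with endogenous ER-alpha and ERE-driven luciferase, treated 22 hr at 37C alongside 0.1 nM 17beta-estradiol final.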

[10] = A CellTox Green Cytotoxicity Assay to monitor cytotoxicity in HepG2 cells - 32 hour (AID 1224883); further: nearly all actives have a fitted effect of over 50% in size; further: potency means the concentration at half of the fitted maximal effect
How it was run: as §1
On the % scale 0 is the no-effect control and ±100 the full control effect.

CCCCCCC(CO)CCCC (configuration not stated)
inactive: Potency [1] | Potency [2] | Potency [3] | Potency [4] | Potency [5] | Potency [6] | Potency [7] | Potency [8]

CCCCCCCCCCCCCOS(=O)(=O)O
inactive: Potency [1] | Potency [2] | Potency [3] | Potency [4] | Potency [5] | Potency [6] | Potency [7] | Potency [8] | Potency [9]

c1ccc(CNc2ncnc3c2ncn3C2CCCCO2)cc1 (configuration not stated)
inactive: Potency [1] | Potency [10] | Potency [2] | Potency [3] | Potency [6] | Potency [7] | Potency [8] | Potency [9]

O=C(O)CCC(=O)c1ccc(-c2ccccc2)cc1
inactive: Potency [1] | Potency [2] | Potency [3] | Potency [4] | Potency [5] | Potency [6] | Potency [7] | Potency [8]

Cc1ccc2c(c1[N+](=O)[O-])C(=O)c1ccccc1C2=O
inactive: Potency [1] | Potency [10] | Potency [2] | Potency [3] | Potency [5] | Potency [6] | Potency [7] | Potency [8] | Potency [9]

CC(C)OC(=O)c1ccccc1C(=O)OC(C)C
inactive: Potency [1] | Potency [10] | Potency [2] | Potency [3] | Potency [4] | Potency [6] | Potency [7] | Potency [8]

CCOC(=O)c1c(N)sc2c1CCN(Cc1ccccc1)C2
active: Potency [4] 19 µM
inactive: Potency [1] | Potency [10] | Potency [2] | Potency [3] | Potency [6] | Potency [7] | Potency [8] | Potency [9]

Cc1cc(CCCOc2c(C)cc(-c3noc(C(F)(F)F)n3)cc2C)on1
inactive: Potency [1] | Potency [10] | Potency [2] | Potency [3] | Potency [6] | Potency [7] | Potency [8] | Potency [9]

CNS(=O)(=O)c1cc(C(=O)N2CCC(CCN3C4CCC3CC(n3c(C)nc5ccccc53)C4)(c3cccc(F)c3)CC2)c(Cl)cc1F (configuration not stated)
inactive: Potency [1] | Potency [10] | Potency [2] | Potency [6] | Potency [8] | Potency [9]
active: Potency [4] 4.36 µM | Potency [5] 3.89 µM

CCCCCCCC(=O)Oc1c(Br)cc(C#N)cc1Br
inactive: Potency [1] | Potency [10] | Potency [2] | Potency [3] | Potency [6] | Potency [7] | Potency [8]
active: Potency [4] 38.8 µM

Cc1ccc2nc(N)[nH]c(=O)c2c1Sc1ccncc1
inactive: Potency [1] | Potency [10] | Potency [2] | Potency [4] | Potency [5] | Potency [6] | Potency [7] | Potency [8]

c1ccc2sc(SSc3nc4ccccc4s3)nc2c1
inactive: cytotoxicity [1] 0.139% [at 15.8 µM] | cytotoxicity increase [2] 3.51% [at 15.8 µM] | activity change, negative = cytotoxic [3] 5.08% [at 15.8 µM] | activity change, negative = cytotoxicity [4] 4.46% [at 15.8 µM] | activity change, negative = cytotoxicity [5] 0.0342% [at 15.8 µM] | activity change [6] 10.5% [at 15.8 µM, active compounds read high] | activity change, negative = cytotoxicity [7] 0.525% [at 15.8 µM] | cytotoxicity increase [8] 0.594% [at 15.8 µM]

CCCCCCCCCCCSCC(=O)O
inactive: Potency [1] | Potency [2] | Potency [3] | Potency [4] | Potency [5] | Potency [6] | Potency [7] | Potency [8] | Potency [9]

O=[N+]([O-])C1(Br)COCOC1
active: Potency [10] 49 µM | Potency [3] 49 µM | Potency [4] 38.9 µM | Potency [5] 49 µM
inactive: Potency [1] | Potency [7] | Potency [9]

CC(C)Cc1ccc(CC(=O)O)cc1
active: Potency [1] 19 µM | Potency [2] 9.52 µM | Potency [6] 9.52 µM | Potency [8] 21.3 µM
inactive: Potency [3] | Potency [4] | Potency [5] | Potency [7] | Potency [9]

CCCCCCCCCCCCCC(=O)OCC(O)CO (configuration not stated)
inactive: Potency [1] | Potency [10] | Potency [2] | Potency [3] | Potency [4] | Potency [5] | Potency [7] | Potency [8] | Potency [9]

O=C(O)CCC(=O)OC[C@@H](NC(=O)C(Cl)Cl)[C@H](O)c1ccc([N+](=O)[O-])cc1
inactive: Potency [3] | Potency [4] | Potency [5] | Potency [7] | Potency [9]
active: Potency [1] 19 µM | Potency [10] 12 µM | Potency [2] 21.3 µM | Potency [8] 21.3 µM

O=C(CCS)OCC(COC(=O)CCS)(COC(=O)CCS)COC(=O)CCS
inactive: Potency [1] | Potency [10] | Potency [2] | Potency [3] | Potency [6] | Potency [7] | Potency [8] | Potency [9]

CN1CCCN(C(c2ccccc2)c2ccc(Cl)cc2)CC1 (configuration not stated)
active: Potency [10] 21.3 µM
inactive: Potency [1] | Potency [2] | Potency [5] | Potency [6] | Potency [8]

Nc1nc2ccc(OC(F)(F)F)cc2s1
inactive: Potency [1] | Potency [10] | Potency [2] | Potency [3] | Potency [5] | Potency [6] | Potency [7] | Potency [8] | Potency [9]

Nc1ccc(F)cc1
inactive: Potency [1] | Potency [10] | Potency [2] | Potency [3] | Potency [4] | Potency [5] | Potency [7] | Potency [8]

CCCCCCCC(=O)OCCCCCC
active: Potency [4] 3.89 µM
inactive: Potency [1] | Potency [10] | Potency [2] | Potency [3] | Potency [6] | Potency [7] | Potency [8] | Potency [9]

O=C1CC[C@@H](C(=O)O)N1
inactive: Potency [1] | Potency [2] | Potency [3] | Potency [4] | Potency [5] | Potency [6] | Potency [7] | Potency [8]

Nc1c(Cl)cc(Cl)cc1[N+](=O)[O-]
inactive: Potency [1] | Potency [2] | Potency [3] | Potency [4] | Potency [5] | Potency [6] | Potency [7] | Potency [8] | Potency [9]

O=C(C(=O)c1ccco1)c1ccco1
inactive: Potency [1] | Potency [10] | Potency [2] | Potency [3] | Potency [6] | Potency [7] | Potency [8] | Potency [9]
